According to PubChem BioAssay (EPA / NIEHS):
Several values for one entry are separate records, joined by “and”; a condition that tells them apart may be missing. Equal values may be shown once. Some compounds were tested as several samples or in several runs, with calls that do not always agree. Activity calls are given as the source filed them. How the source made its calls: active means hit-call score of the fitted dose curve at least 0.9, where 1 is the maximum; inactive means score below 0.9.

Columns and labels:
[1] = read-out: Macrophage colony-stimulating factor (MCSF), CSF1 (gene 1435); assay: BSK_hDFCGF_MCSF: BioMAP Diversity Plus: hDFCGF Assay for Macrophage colony-stimulating factor (MCSF) Biomarker Activity (AID 2283060); settings: primary human foreskin fibroblasts; actives raise or lower the signal
Method in brief: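 ELISA read-out of M-CSF in human dermal foreskin fibroblast cultures, 24 h after chemical dosing; gain or loss of signal fitted bidirectionally relative to DMSO baseline.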

[2] = BSK_hDFCGF_SRB: Viability Assessment in the BioMAP Diversity Plus: hDFCGF Assay (AID 2283061); settings: primary human foreskin fibroblasts;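 further: cells exposed to compound for 24 h before the read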
Method in brief: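 Primary human foreskin fibroblasts; 24 h post-dose; fixed 10% TCA, stained 0.1% SRB, A560 read; total protein as overt cytotoxicity measure; curves fit bidirectionally vs DMSO control.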

[3] = read-out: TIMP metallopeptidase inhibitor 1 (TIMP1), TIMP1 (gene 7076); assay: BSK_hDFCGF_TIMP1: BioMAP Diversity Plus: hDFCGF Assay for TIMP metallopeptidase inhibitor 1 (TIMP1) Biomarker Activity (AID 2283062); settings: primary human foreskin fibroblasts; actives raise or lower the signal
Method in brief: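 ELISA readout of TIMP-1 from human dermal foreskin fibroblast cultures 24 h post-dosing. Curves were fitted in both directions against DMSO baseline, with SRB total-protein staining in parallel cultures as a cytotoxicity check.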

[4] = read-out: Monokine induced gamma interferon (MIG), CXCL9 (gene 4283); assay: BSK_hDFCGF_MIG: BioMAP Diversity Plus: hDFCGF Assay for Monokine induced gamma interferon (MIG) Biomarker Activity (AID 2283063); settings: primary human foreskin fibroblasts; actives raise or lower the signal
Method in brief: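 Fibroblasts (human foreskin, primary) dosed, 24 h, MIG by ELISA; fit bidirectional vs DMSO.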

[5] = read-out: Matrix Metallopeptidase 1 (MMP1), MMP1 (gene 4312); assay: BSK_hDFCGF_MMP1: BioMAP Diversity Plus: hDFCGF Assay for Matrix Metallopeptidase 1 (MMP1) Biomarker Activity (AID 2283064); settings: primary human foreskin fibroblasts; actives raise or lower the signal
Method in brief: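 ELISA read-out of MMP1 from human foreskin fibroblasts (primary skin cells), 24 h post-dose. Gain or loss of signal was fitted bidirectionally versus DMSO negative control; cytotoxicity was checked by SRB in parallel cultures.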

[6] = read-out: Vascular cell adhesion molecule 1 (VCAM1), VCAM1 (gene 7412); assay: BSK_hDFCGF_VCAM1: BioMAP Diversity Plus: hDFCGF Assay for Vascular cell adhesion molecule 1 (VCAM1) Biomarker Activity (AID 2283065); settings: primary human foreskin fibroblasts; actives raise or lower the signal;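 on AC50: VCAM-1 protein level quantified by ELISA after 24 h chemical exposure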
Method in brief: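 ELISA read-out of VCAM-1 on human skin fibroblasts, 24 h post-dose; gain or loss of signal fitted bidirectionally against DMSO baseline.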

[7] = read-out: Plasminogen activator inhibitor-1 (PAI1), SERPINE1 (gene 5054); assay: BSK_hDFCGF_PAI1: BioMAP Diversity Plus: hDFCGF Assay for Plasminogen activator inhibitor-1 (PAI1) Biomarker Activity (AID 2283066); settings: primary human foreskin fibroblasts; actives raise or lower the signal
Method in brief: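 Human skin fibroblast cultures receive chemical for 24 h before PAI-1 is measured by ELISA; signal changes are fitted bidirectionally against DMSO-treated wells.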

[8] = read-out: Intercellular Adhesion Molecule 1 (ICAM1), ICAM1 (gene 3383); assay: BSK_KF3CT_ICAM1: BioMAP Diversity Plus: KF3CT Assay for Intercellular Adhesion Molecule 1 (ICAM1) Biomarker Activity (AID 2283067); settings: primary human keratinocytes with fibroblasts; actives raise or lower the signal
Method in brief: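 ELISA readout of ICAM-1; KF3CT human skin co-culture (keratinocytes + foreskin fibroblasts), 24 h post-dose; gain/loss fit vs DMSO baseline.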

[9] = read-out: Interferon-gamma inducible Protein 10 (IP10), CXCL10 (gene 3627); assay: BSK_KF3CT_IP10: BioMAP Diversity Plus: KF3CT Assay for Interferon-gamma inducible Protein 10 (IP10) Biomarker Activity (AID 2283068); settings: primary human keratinocytes with fibroblasts; actives raise or lower the signal
Method in brief: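 KF3CT co-culture (keratinocytes + foreskin fibroblasts), 24 h compound, IP-10 by ELISA; bidirectional fit vs DMSO baseline.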

[10] = BSK_KF3CT_SRB: Viability Assessment in the BioMAP Diversity Plus: KF3CT Assay (AID 2283069); settings: primary human keratinocytes with fibroblasts;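 further: total protein by sulforhodamine B staining as a cytotoxicity measure; read 24 h after compound addition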
Method in brief: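 SRB read-out at 560 nm (0.1% stain, TCA-fixed cells) gauges overt cytotoxicity in a human skin keratinocyte–fibroblast co-culture 24 h post-dosing. Signal change was fitted bidirectionally relative to DMSO control.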

| SMILES | outcome [1] | outcome [2] | outcome [3] | outcome [4] | outcome [5] | outcome [6] | outcome [7] | outcome [8] | outcome [9] | outcome [10] | AC50 [1] | AC50 [2] | AC50 [3] | AC50 [4] | AC50 [5] | AC50 [6] | AC50 [7] | AC50 [8] | AC50 [9] | AC50 [10] |
| --- | --- | --- | --- | --- | --- | --- | --- | --- | --- | --- | --- | --- | --- | --- | --- | --- | --- | --- | --- | --- |
| CCC(C)OC(=O)N1CCCCC1CCO (stereo unspecified) | inactive | inactive | inactive | inactive | inactive | inactive | inactive | inactive | inactive | inactive |  |  |  |  |  |  |  |  |  |  |
| CCCOC(=O)NCCCN(C)C | inactive | inactive | inactive | inactive | inactive | inactive | inactive | inactive | inactive | inactive |  |  |  |  |  |  |  |  |  |  |
| c1ccc2[nH]c(-c3cscn3)nc2c1 | inactive | inactive | inactive | inactive | inactive | inactive | inactive | inactive | inactive | inactive |  |  |  |  |  |  |  |  |  |  |
| CCCN(CCC)c1c([N+](=O)[O-])cc(C(F)(F)F)c(N)c1[N+](=O)[O-] |  |  |  |  |  |  |  |  |  |  | 27.9 µM (active) | 33.3 µM (active) | 30.2 µM (active) | 35.9 µM (active) | 35.5 µM (active) | 26.9 µM (active) | 20 µM (active) | 36 µM (active) | 34.7 µM (active) | 31.3 µM (active) |
| CC(C)(C)[C@@H](O)[C@@H](Cc1ccc(Cl)cc1)n1cncn1 | inactive | inactive | inactive | inactive |  | inactive | inactive | inactive | inactive | inactive |  |  |  |  | 1.42 µM (active) |  |  |  |  |  |
| CN(C)C(=O)Nc1ccc(Cl)c(Cl)c1 | inactive | inactive | inactive | inactive | inactive | inactive | inactive | inactive | inactive | inactive |  |  |  |  |  |  |  |  |  |  |
| COc1c(Cl)ccc(Cl)c1C(=O)O | inactive | inactive | inactive | inactive | inactive | inactive | inactive | inactive | inactive | inactive |  |  |  |  |  |  |  |  |  |  |
| N#CSCSc1nc2ccccc2s1 |  |  |  |  |  |  |  |  |  | inactive | 1.56 µM (active) and 1.28 µM (active) | 1.08 µM (active) and 155 nM (active) | 1.63 µM (active) and 148 nM (active) | 1.67 µM (active) and 1.3 µM (active) | 1.82 µM (active) and 1.61 µM (active) | 1.37 µM (active) and 460 nM (active) | 1.72 µM (active) and 627 nM (active) | 7.09 µM (active) and 10.6 µM (active) | 7.03 µM (active) and 11.6 µM (active) | 5.31 µM (active) |
| O=C(c1ccc(O)cc1O)c1ccc(O)cc1O | inactive | inactive | inactive | inactive | inactive | inactive | inactive | inactive | inactive | inactive |  |  |  |  |  |  |  |  |  |  |
| OB(O)O | inactive | inactive | inactive | inactive | inactive | inactive | inactive | inactive | inactive | inactive |  |  |  |  |  |  |  |  |  |  |
| CCCCOC(=O)C(C)Oc1ccc(Oc2ccc(C(F)(F)F)cn2)cc1 (stereo unspecified) | inactive | inactive | inactive | inactive | inactive | inactive | inactive | inactive | inactive | inactive |  |  |  |  |  |  |  |  |  |  |
| CC(=O)S[C@@H]1CC2=CC(=O)CC[C@]2(C)[C@H]2CC[C@@]3(C)[C@@H](CC[C@@]34CCC(=O)O4)[C@H]12 |  |  | inactive |  |  | inactive |  | inactive |  | inactive | 10.6 µM (active) | 26.7 µM (active) |  | 31.2 µM (active) | 31.3 µM (active) |  | 10.3 µM (active) |  | 33.4 µM (active) |  |
| CCOC(=O)C(C)Oc1ccc(Oc2nc3ccc(Cl)cc3o2)cc1 (stereo unspecified) | inactive | inactive | inactive | inactive |  | inactive | inactive | inactive | inactive | inactive |  |  |  |  | 20 µM (active) |  |  |  |  |  |
| CC(C)CCCCCCc1ccc(O)cc1 |  |  |  |  |  |  |  |  |  |  | 8.61 µM (active) | 10.2 µM (active) | 11.9 µM (active) | 8.13 µM (active) | 9.57 µM (active) | 9.07 µM (active) | 11.1 µM (active) | 7.58 µM (active) | 9.35 µM (active) | 5.35 µM (active) |
| CSC(=O)c1cccc2nnsc12 | inactive | inactive | inactive | inactive | inactive | inactive | inactive | inactive | inactive | inactive |  |  |  |  |  |  |  |  |  |  |
| O=C(O)c1ccccc1 | inactive | inactive | inactive | inactive | inactive | inactive | inactive | inactive | inactive | inactive |  |  |  |  |  |  |  |  |  |  |
| O=C(c1ccccc1)C1CCCCC1 | inactive | inactive | inactive | inactive | inactive | inactive | inactive | inactive | inactive | inactive |  |  |  |  |  |  |  |  |  |  |
| COC(=O)c1ccccc1S(=O)(=O)NC(=O)Nc1nc(OC(F)F)cc(OC(F)F)n1 | inactive | inactive | inactive | inactive | inactive | inactive | inactive | inactive | inactive | inactive |  |  |  |  |  |  |  |  |  |  |
| CCOC(=O)c1ccc(O)cc1 | inactive | inactive | inactive | inactive | inactive | inactive | inactive | inactive | inactive | inactive |  |  |  |  |  |  |  |  |  |  |
| COC(=O)c1ccc(CNS(C)(=O)=O)cc1S(=O)(=O)NC(=O)Nc1nc(OC)cc(OC)n1 | inactive | inactive | inactive | inactive | inactive | inactive | inactive | inactive | inactive | inactive |  |  |  |  |  |  |  |  |  |  |
| C#C[C@]1(O)CC[C@H]2[C@@H]3CCC4=CC(=O)CC[C@@H]4[C@H]3CC[C@@]21CC | inactive | inactive | inactive | inactive | inactive | inactive | inactive | inactive | inactive | inactive |  |  |  |  |  |  |  |  |  |  |
| CCCCC(CC)CN1C(=O)C2C3C=CC(C3)C2C1=O (stereo unspecified) |  | inactive | inactive | inactive |  | inactive | inactive | inactive |  | inactive | 20 µM (active) |  |  |  | 16 µM (active) |  |  |  | 20 µM (active) |  |
| CCOC(=O)C(C)Oc1ccc(Oc2cnc3cc(Cl)ccc3n2)cc1 (stereo unspecified) | inactive | inactive | inactive | inactive | inactive | inactive | inactive | inactive | inactive | inactive |  |  |  |  |  |  |  |  |  |  |
